# The panel holds about 83,000 compounds, 20% with a hit somewhere; the sample as a whole holds those more often.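 Step 1: grow cells in 96-well plates. Step 2: add test compound at a single concentration. Step 3: incubate 48 h. Step 4: record percent growth.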 Activity calls are given as the source filed them. Rule for the calls: active = growth percent below 10; inactive = the rest.
# Tested on: SF-295 CNS
# Assay: NCI-60 one-dose screen, 48 h (100 = growth as untreated, 0 = no growth, -100 = all killed)
# Conditions: 10 µM
row,Structure (SMILES),growth
1,CCCCCCCCCCCC(=O)NCCCN(C)C,95.6% (inactive)
2,Nc1ccc(C2=CC(c3ccc(Cl)cc3)N3C=CSC3=N2)cc1 (centres undefined),-0.33% (active)
3,CC(=O)n1nc(C(=O)OC(C)(C)C)c2cc(F)c(F)cc21,101% (inactive)
4,COC(=O)c1c(C)nc(Nc2nc3ccccc3s2)nc1-c1ccc(Cl)cc1Cl,93.3% (inactive)
5,O=C(O)CCCCSCCCCC(=O)O,99.6% (inactive)
6,COc1cc(-c2nc3ccc(C)cc3[nH]2)ccc1OCC(=O)N=Nc1c(O)[nH]c2ccccc12,-52.8% (active)
7,CC1=CSC2=NC(c3ccc(Cl)c(Cl)c3)=CC(c3ccc(Cl)cc3)N12 (centres undefined),99.6% (inactive)
8,COc1ccc(Nc2ccnc(N3CCN(c4ccnc5cc(Cl)ccc45)CC3)n2)cc1,-4.17% (active)
9,Cn1cnc([N+](=O)[O-])c1/C=C1\Oc2ccc(Cl)cc2C1=O,105% (inactive)
10,CCOC(=O)Cn1nnc(-c2ccc(OCc3ccccc3F)cc2)n1,91.7% (inactive)
11,COc1ccc(/C(CS(=O)(=O)c2ccccc2)=N\O)cc1,88.5% (inactive)
12,COc1ccc(S(=O)(=O)Nc2cc(/C=C\c3cc(OC)c(OC)c(OC)c3)ccc2OC)cc1,13% (inactive)
13,COc1ccc2nc(C)cc(Nc3ccc(Cl)cc3)c2c1,108% (inactive)
14,COc1cc(-c2nc3ccc(C)cc3[nH]2)ccc1OCc1nnc(-c2ccc(CC(C)C)cc2)o1,96.3% (inactive)
15,Cc1noc(C)c1-c1ccc2nc(NC(=O)[C@H]3CCN(C#N)C3)cn2c1,97% (inactive)
16,COc1ccc(COC(=O)CC(C)C)cc1,97.1% (inactive)
17,Cc1ccc(-n2nnc3c(sc4ccccc43)c2=O)cc1,27.3% (inactive)

row,Structure (SMILES),growth
1,Nc1ccn([C@@H]2O[C@H](COP(=O)(O)O[C@@H]3C[C@H](n4cc(F)c(=O)[nH]c4=O)O[C@@H]3COP(=O)(O)O[C@@H]3C[C@H](n4cc(F)c(=O)[nH]c4=O)O[C@@H]3COP(=O)(O)O[C@@H]3C[C@H](n4cc(F)c(=O)[nH]c4=O)O[C@@H]3COP(=O)(O)O[C@@H]3C[C@H](n4cc(F)c(=O)[nH]c4=O)O[C@@H]3COP(=O)(O)O[C@@H]3C[C@H](n4cc(F)c(=O)[nH]c4=O)O[C@@H]3COP(=O)(O)O[C@@H]3C[C@H](n4cc(F)c(=O)[nH]c4=O)O[C@@H]3COP(=O)(O)O[C@@H]3C[C@H](n4cc(F)c(=O)[nH]c4=O)O[C@@H]3COP(=O)(O)O[C@@H]3C[C@H](n4cc(F)c(=O)[nH]c4=O)O[C@@H]3COP(=O)(O)O[C@@H]3C[C@H](n4cc(F)c(=O)[nH]c4=O)O[C@@H]3COP(=O)(O)O[C@@H]3C[C@H](n4cc(F)c(=O)[nH]c4=O)O[C@@H]3COP(=O)(O)OCCOCCOCCOCCOCCOCCO)[C@H](O)C2O)c(=O)n1 (some centres undefined),1.32% (active)
2,COc1ccc(-c2nnc(COc3ccc(NC(=O)Nc4cccc(C(F)(F)F)c4)cc3F)o2)cc1,64.2% (inactive)
3,Fc1ccc(Nc2ccnc(N3CCN(c4ccnc5cc(Cl)ccc45)CC3)n2)cc1,39.6% (inactive)
4,CCOC(=O)c1cc(-c2ccccc2)nc(N)n1,93.8% (inactive)
5,CC1(CO)CCCC12OCCO2 (centres undefined),82.3% (inactive)
6,CCc1c(C)[nH]c(=O)c(C(N)=O)c1C#N,98.1% (inactive)
7,CCOc1ccc2c(c1)CC[C@@H]1[C@@H]2CC[C@]2(C)[C@@H](O)[C@@H](O)C[C@@H]12,100% (inactive)
8,COc1ccc(OC)c([N+](=O)[O-])c1C=O,93.7% (inactive)
9,CCOC(=O)Nc1ccc2c(c1)C(=O)N(CC)c1ccccc1O2,3.36% (active)
10,Cc1ccc(C)c2c1sc1nc3n[nH]c(N)c3c(=N)n12,106% (inactive)
11,c1ccc(CC(NCCNC(Cc2ccccc2)c2ccccc2)c2ccccc2)cc1 (centres undefined),2.14% (active)
12,Cc1ccc2nc(-c3ccc(OCC(=O)N=Nc4c(O)[nH]c5ccccc45)cc3)[nH]c2c1,97.1% (inactive)
13,COc1ccc2c(=O)cc(C(Cl)(Cl)Cl)oc2c1,-31.1% (active)
14,c1ccc(OCCC[P+](c2ccccc2)(c2ccccc2)c2ccccc2)cc1,-30.7% (active)
15,COc1cc(CSc2nc3ccc(C)cc3c(=O)n2Cc2ccccc2)cc(OC)c1OC,31% (inactive)
16,C[N+]1=C(/C=C/c2ccc(I)cc2)C(C)(C)c2ccccc21,100% (inactive)
17,COc1ccccc1S(=O)(=O)Nc1ccc2c(c1)CN(C)C(=O)N2,5.34% (active)

# From PubChem BioAssay (NCI)
